Results on 24 compounds are retold here after PubChem BioAssay (NCATS).

The target in assay [1] is Glucocorticoid receptor (Homo sapiens) (UniProt P04150). Nature of the assay: qHTS assay for small molecule antagonists of glucocorticoid receptor signaling (AID 588533; active = well fitted inhibition curve with a large enough effect in the signal ratio, with a control signal flat, not every such curve was filed as active; the % refers to the signal ratio;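 note: cells stimulated with 2 nM dexamethasone as agonist; % is set by controls: 0 for no effect and ±100 for the full control effect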). An outline of the steps: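 Antagonist-mode qHTS: compound titrations added to GRE-bla HeLa cells, then dexamethasone 2 nM final; 18 h, 37 C. CCF4 FRET fluorescence normalized to dexamethasone and DMSO; IC50 from Hill fit.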

The target in assay [2] is Retinoic acid receptor RXR-alpha (Homo sapiens) (UniProt P19793). Nature of the assay: qHTS assay for small molecule agonists of retinoid X receptor alpha signaling (AID 588544).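 Note: 0% = DMSO basal wells and 100% = reference agonist.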
Assay [3] can be described thus: qHTS assay for small molecule agonists of the antioxidant response element (ARE) signaling pathway (AID 651741; active = well fitted activation curve with a large enough effect in the signal ratio; the % refers to the signal ratio; note: potency is the fitted concentration of half-maximal effect; for activation: % of control where 0% means no effect). The gist of the method:
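Reporter: beta-lactamase under ARE, stably in HepG2. Exposure: 16 h, 37 C, compounds delivered in DMSO by pin tool after 5 h cell preincubation. Readout: FRET substrate fluorescence after 2 h at RT.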

Assay [4] is described as follows: qHTS assay for small molecule activators of the nuclear factor-kappa B (NF-kB) signaling pathway (AID 651749; active = well fitted activation curve with a large enough effect in the signal ratio; the % refers to the signal ratio; note: series mostly up to about 77 µM; % of control where 0% means no effect). The note with it: NF-kB-bla ME-180 cells, beta-lactamase FRET ratio, 16 h; activation: hits give high values. The gist of the method:
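Human ME-180 cervical cells with an NF-kB-bla construct; compounds added via 23 nL pin transfer, DMSO as vehicle; incubation 16 hr. Reporter activity measured by FRET disruption.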

For assay [5], the target named is Peroxisome proliferator-activated receptor gamma (Homo sapiens) (UniProt P37231). In words: qHTS assay for small molecule antagonists of peroxisome proliferator-activated receptor gamma signaling (AID 588537; active = well fitted inhibition curve with a large enough effect in the signal ratio, with a control signal flat, not every such curve was filed as active; the % refers to the signal ratio;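 note: reporter cells co-stimulated with 50 nM rosiglitazone agonist during compound treatment; % of control where 0% means no effect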). An outline of the steps: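 Compounds are tested as concentration series for inhibition of rosiglitazone-driven (50 nM) reporter expression in GeneBLAzer PPAR-gamma-UAS-bla HEK293 cells. After 16 h at 37 C, CCF4 substrate is added for 2 h at room temperature and blue/green fluorescence is measured.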

Records with an inconclusive call do not appear. Values without a mark were called inactive. The source made the active and inactive calls. Unless noted, calls come from the whole dose curve.

Retinoic acid receptor RXR-alpha (Homo sapiens), sequence (P19793 whole entry, looked up): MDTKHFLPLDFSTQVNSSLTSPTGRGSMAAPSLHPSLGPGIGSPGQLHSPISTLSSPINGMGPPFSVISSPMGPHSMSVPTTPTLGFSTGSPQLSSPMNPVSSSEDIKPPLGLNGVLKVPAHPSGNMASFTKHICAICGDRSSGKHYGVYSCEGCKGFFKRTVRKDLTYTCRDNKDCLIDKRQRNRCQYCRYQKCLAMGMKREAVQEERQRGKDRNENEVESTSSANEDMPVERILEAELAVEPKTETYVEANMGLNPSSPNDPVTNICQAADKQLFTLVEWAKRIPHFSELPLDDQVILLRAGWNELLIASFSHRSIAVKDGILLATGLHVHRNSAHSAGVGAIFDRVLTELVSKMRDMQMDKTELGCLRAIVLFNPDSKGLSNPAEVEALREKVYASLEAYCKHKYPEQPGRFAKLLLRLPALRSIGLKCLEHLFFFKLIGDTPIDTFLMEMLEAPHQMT
Peroxisome proliferator-activated receptor gamma (Homo sapiens), sequence (P37231 whole entry, looked up): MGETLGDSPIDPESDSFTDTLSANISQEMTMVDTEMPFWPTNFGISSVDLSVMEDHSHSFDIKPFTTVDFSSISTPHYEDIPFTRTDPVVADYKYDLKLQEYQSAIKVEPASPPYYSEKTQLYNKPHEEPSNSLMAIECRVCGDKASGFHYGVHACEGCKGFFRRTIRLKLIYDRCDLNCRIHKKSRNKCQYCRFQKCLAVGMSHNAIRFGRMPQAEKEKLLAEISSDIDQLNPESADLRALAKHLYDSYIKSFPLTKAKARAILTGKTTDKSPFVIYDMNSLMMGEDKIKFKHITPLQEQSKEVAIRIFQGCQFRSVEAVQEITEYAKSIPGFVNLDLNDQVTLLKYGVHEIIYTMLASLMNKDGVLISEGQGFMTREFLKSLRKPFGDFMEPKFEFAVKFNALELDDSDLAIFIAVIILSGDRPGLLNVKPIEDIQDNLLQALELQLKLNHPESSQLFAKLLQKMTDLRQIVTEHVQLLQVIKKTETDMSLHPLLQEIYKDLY
Glucocorticoid receptor (Homo sapiens), sequence (P04150 whole entry, looked up): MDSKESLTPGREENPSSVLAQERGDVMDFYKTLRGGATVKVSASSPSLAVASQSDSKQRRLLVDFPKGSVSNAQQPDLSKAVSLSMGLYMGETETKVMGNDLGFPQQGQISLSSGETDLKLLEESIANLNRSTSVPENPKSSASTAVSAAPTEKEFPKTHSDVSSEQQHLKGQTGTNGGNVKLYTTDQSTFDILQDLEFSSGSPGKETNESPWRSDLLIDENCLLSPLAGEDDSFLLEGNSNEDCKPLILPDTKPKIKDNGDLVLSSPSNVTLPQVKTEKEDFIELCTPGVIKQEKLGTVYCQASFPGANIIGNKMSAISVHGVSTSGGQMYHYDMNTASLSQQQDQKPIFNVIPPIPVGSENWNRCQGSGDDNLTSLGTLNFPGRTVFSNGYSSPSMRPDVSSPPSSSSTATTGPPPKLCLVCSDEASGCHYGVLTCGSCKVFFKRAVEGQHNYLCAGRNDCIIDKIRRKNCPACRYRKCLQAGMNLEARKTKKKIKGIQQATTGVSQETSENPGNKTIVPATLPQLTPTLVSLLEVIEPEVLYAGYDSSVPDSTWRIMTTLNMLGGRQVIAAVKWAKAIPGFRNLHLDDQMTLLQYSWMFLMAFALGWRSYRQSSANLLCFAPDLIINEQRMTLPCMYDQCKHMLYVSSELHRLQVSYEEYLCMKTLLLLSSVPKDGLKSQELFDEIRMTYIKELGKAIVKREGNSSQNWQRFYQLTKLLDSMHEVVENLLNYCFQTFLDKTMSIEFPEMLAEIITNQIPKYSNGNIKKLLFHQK

Consider `CC(C)(N=C=O)c1cccc(C(C)(C)N=C=O)c1`, for which the Potency entry in assay [1], in assay [2] and in assay [3] was “inactive” each time. The activation in assay [4] was -0.946%.

As to `CC(C)CC(C)(O)C#CC(C)(O)CC(C)C` (stereo not given), the Potency entry in assay [1], in assay [5], in assay [2] and in assay [3] was “inactive” each time. The activation in assay [4] is -0.882%.

`O=C(c1ccccc1)c1ccc(O)c(O)c1O`: the Potency entry in assay [1] and in assay [2] was “inactive” in each case.

Turning to `CCCCCCCC/C=C\CCCCCCCC(=O)OC`, the Potency entry in assay [1], in assay [5] and in assay [2] was “inactive” throughout. Also, in assay [4], the activation was -2.39%.

On to `C=CCOc1nc(OCC=C)nc(OCC=C)n1`, for which the Potency entry in assay [1] and in assay [2] was “inactive” each time. In assay [4], the activation is 0.86%.

On to `COC(=O)c1ccc(CNS(C)(=O)=O)cc1S(=O)(=O)NC(=O)Nc1nc(OC)cc(OC)n1`, for which the Potency entry in assay [1] and in assay [2] was “inactive” throughout.

As to `CC(C)C(=O)OC(=O)C(C)C`, the Potency result in assay [1] and in assay [2] was “inactive” each time.

With `COCCOCCOCCO`, the Potency entry in assay [1] and in assay [2] was “inactive” each time.

Consider `CCCCCCCCCCCC[N+](C)(C)C`, for which the Potency result in assay [1] was “inactive”. For the same compound, the Potency in assay [3] was 19.3 µM (active). For the same compound, the activation in assay [4] is -3.69%.

Regarding `CCCCCCCCCCCCCCC`, the Potency result in assay [1] was “inactive”. Further, the activation in assay [4] was -1.21%.

As to `CC(C)CCCCCCCCCCCCCCC(=O)O`, the Potency result in assay [1] was “inactive”. Further, the activation in assay [4] is -0.531%.

Regarding `O=[N+]([O-])c1ccc(O)cc1C(F)(F)F`, the Potency entry in assay [5] is “inactive”. Also, in assay [3], the Potency was 34.4 µM (active).

`CCOCCOCCOCC`: the Potency entry in assay [5] and in assay [2] was “inactive” throughout. Further, the activation in assay [4] was -0.223%.

Turning to `CCCCCCCC/C=C\CCCCCCCCO`, the Potency entry in assay [2] and in assay [3] was “inactive” throughout. In assay [4], the activation was -1.39%.

For the compound `Oc1ccc(Nc2ccccc2)cc1`, the Potency entry in assay [1] was “inactive”. Moreover, the Potency in assay [3] was 24.3 µM (active). The activation in assay [4] was -2.8%.

With `CCCCC(CC)COC(=O)CS` (stereo not given), the Potency result in assay [1] is “inactive”. Also, the activation in assay [4] is 1.76%.

In the case of `C[C@]12CC[C@@H]3c4ccc(O)cc4CC[C@H]3[C@@H]1CC[C@H]2O`, the Potency entry in assay [3] is “inactive”.

Take `CCCCCCCC[Si](OCC)(OCC)OCC`: the Potency result in assay [1], in assay [5] and in assay [3] was “inactive” in each case. Further, the activation in assay [4] was 1.32%.

Turning to `Cc1ccc2c(c1)C(=O)OC2=O`, the Potency result in assay [1], in assay [2] and in assay [3] was “inactive” each time.

In the case of `C=C(C)C(=O)OCCOCCOCCOC(=O)C(=C)C`, the Potency entry in assay [5], in assay [2] and in assay [3] was “inactive” each time.

As to `CCCCC(CC)COC(C)=O` (stereo not given), the Potency result in assay [1], in assay [5], in assay [2] and in assay [3] was “inactive” in each case. In addition, the activation in assay [4] was -1.18%.

As to `CCCCCCCCCCCCN`, the Potency entry in assay [1], in assay [5], in assay [2] and in assay [3] was “inactive” in each case. Further, in assay [4], the activation is -1.82%.

In the case of `CC(C)CCCCOC(=O)c1ccccc1C(=O)OCCCCC(C)C`, the Potency entry in assay [5] was “inactive”. For the same compound, in assay [4], the activation was -2.54%.

Take `CC1=CC(=O)CC(C)(C)C1`: the Potency result in assay [1], in assay [5] and in assay [2] was “inactive” throughout.
